25 compounds from PubChem BioAssay (NCATS) can be followed below.

Records with an inconclusive call do not appear. Some compounds were tested as several samples or in several runs, with calls that do not always agree. Activity calls are given as the source filed them. Unless noted, calls follow the shape of the dose curve; as a rule, active = well fitted curve in the direction sought with a large enough effect; inconclusive = small, poorly fitted or top-dose-only effect, or another doubt; inactive = no such curve, though single readings can be large; an effect the other way counts as inactive or inconclusive.

Sequence of Thyroid hormone receptor beta (Homo sapiens) (P10828 whole entry, looked up): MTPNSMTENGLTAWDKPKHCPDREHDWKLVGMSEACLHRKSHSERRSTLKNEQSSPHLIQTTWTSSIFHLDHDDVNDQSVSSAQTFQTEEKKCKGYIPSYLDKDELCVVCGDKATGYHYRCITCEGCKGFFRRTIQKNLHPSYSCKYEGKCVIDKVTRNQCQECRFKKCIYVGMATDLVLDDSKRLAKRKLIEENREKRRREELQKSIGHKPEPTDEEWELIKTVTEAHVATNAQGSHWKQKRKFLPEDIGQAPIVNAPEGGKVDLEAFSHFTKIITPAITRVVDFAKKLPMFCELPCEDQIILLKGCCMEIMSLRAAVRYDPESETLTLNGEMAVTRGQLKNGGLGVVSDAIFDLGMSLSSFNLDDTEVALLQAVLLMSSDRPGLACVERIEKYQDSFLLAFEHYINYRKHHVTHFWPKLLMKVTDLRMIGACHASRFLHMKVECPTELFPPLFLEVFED
Sequence of Peroxisome proliferator-activated receptor alpha (Homo sapiens) (Q07869 whole entry, looked up, the tested form may be a part): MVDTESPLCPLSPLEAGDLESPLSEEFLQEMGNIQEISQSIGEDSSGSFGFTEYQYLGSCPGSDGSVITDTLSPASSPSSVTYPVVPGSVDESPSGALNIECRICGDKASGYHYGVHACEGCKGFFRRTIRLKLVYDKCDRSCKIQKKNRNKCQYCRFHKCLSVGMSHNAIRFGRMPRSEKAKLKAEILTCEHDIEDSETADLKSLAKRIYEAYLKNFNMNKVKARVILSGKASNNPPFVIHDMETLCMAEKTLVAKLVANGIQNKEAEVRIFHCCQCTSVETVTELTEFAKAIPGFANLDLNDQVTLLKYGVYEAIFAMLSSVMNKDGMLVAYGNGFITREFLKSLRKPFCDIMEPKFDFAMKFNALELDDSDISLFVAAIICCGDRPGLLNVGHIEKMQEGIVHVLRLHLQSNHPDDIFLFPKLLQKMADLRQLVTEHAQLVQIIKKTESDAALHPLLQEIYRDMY
Sequence of Voltage-gated inwardly rectifying potassium channel KCNH2 (Homo sapiens) (Q12809 whole entry, looked up): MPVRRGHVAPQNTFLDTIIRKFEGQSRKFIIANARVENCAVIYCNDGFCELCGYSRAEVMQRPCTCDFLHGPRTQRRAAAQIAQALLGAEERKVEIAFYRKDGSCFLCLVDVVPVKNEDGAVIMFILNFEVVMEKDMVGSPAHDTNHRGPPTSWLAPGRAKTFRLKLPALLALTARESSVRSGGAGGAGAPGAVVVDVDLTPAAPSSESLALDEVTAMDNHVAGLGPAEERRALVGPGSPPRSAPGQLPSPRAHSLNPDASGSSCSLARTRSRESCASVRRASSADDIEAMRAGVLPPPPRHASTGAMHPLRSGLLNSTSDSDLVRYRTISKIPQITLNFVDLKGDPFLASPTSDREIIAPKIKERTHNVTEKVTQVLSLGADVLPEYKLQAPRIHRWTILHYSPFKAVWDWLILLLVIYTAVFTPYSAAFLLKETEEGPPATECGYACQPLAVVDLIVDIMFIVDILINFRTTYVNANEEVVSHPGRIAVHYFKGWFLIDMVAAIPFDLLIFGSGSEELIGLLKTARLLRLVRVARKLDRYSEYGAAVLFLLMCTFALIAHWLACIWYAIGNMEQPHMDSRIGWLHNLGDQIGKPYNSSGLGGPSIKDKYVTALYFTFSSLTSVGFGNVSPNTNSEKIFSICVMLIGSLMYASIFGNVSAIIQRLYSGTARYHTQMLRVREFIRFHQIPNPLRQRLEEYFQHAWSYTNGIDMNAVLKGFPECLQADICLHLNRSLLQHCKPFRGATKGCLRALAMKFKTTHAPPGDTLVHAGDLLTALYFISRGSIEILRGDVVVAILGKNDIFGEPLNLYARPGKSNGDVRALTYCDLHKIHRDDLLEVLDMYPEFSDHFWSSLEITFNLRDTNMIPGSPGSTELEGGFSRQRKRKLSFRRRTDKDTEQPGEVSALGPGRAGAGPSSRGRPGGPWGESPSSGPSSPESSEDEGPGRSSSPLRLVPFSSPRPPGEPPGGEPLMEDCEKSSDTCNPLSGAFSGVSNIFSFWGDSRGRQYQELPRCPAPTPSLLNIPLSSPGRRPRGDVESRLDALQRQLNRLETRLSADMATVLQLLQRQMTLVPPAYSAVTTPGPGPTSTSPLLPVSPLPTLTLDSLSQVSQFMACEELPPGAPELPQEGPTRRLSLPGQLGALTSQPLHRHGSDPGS

For one test, the target named is Vitamin D3 receptor (Homo sapiens) (UniProt P11473). The experiment in a line: qHTS assay for small molecule agonists of vitamin D receptor signaling (AID 588543; calls by dose curve;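 also: 0% = DMSO basal and 100% = reference agonist control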). The note with it: HEK293T VDR-UAS-bla, beta-lactamase ratio, 16 h; series mostly up to 76.8 µM; activation: at the top concentration. In short, it runs like this: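 Agonist-mode beta-lactamase reporter: HEK293T VDR-UAS-bla cells in charcoal-stripped 2% FBS, compound series 16 h 37 C, CCF4 2 h RT. EC50 from Hill fit, scaled against DMSO and 50 nM calcitriol control.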
Sequence of Vitamin D3 receptor (Homo sapiens) (P11473 whole entry, looked up): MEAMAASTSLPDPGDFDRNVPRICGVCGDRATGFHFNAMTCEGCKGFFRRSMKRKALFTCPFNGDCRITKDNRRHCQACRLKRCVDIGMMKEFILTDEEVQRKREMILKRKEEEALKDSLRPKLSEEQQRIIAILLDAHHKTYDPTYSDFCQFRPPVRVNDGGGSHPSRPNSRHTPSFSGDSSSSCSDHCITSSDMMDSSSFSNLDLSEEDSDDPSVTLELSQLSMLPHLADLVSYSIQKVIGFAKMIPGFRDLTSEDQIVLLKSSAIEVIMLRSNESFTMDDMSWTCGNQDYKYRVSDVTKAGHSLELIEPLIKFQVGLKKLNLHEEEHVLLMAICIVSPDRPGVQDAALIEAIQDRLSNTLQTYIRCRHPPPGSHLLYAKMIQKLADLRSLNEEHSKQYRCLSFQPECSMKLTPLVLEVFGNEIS
For orientation: qHTS replaces the single test concentration by a dilution series.
Turning to `CN(c1c(Br)cc(Br)cc1Br)c1c([N+](=O)[O-])cc([N+](=O)[O-])cc1C(F)(F)F`, the “activation” value is -9.31% (inactive).
For the compound `[Cu+2].[O-]c1cccc2cccnc12.[O-]c1cccc2cccnc12`, the “activation” value is 14.8% (inactive).
Consider `CCOP(=O)(OCC)Oc1ccc([N+](=O)[O-])cc1`, for which the “activation” value is 11.5% (inactive).
On the same count and under the same terms, the value for `CCc1nn(C)c(C(=O)NCc2ccc(C(C)(C)C)cc2)c1Cl` was 4.6% (inactive); that for `Cc1ccc(-c2c(Cl)nc(C#N)n2S(=O)(=O)N(C)C)cc1` was 6.64% (inactive).

For another test, the target named is Retinoic acid receptor RXR-alpha (Homo sapiens) (UniProt P19793). The experiment in a line: qHTS assay for small molecule agonists of retinoid X receptor alpha signaling (AID 588544; calls by dose curve;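 also: 0% = DMSO basal wells and 100% = reference agonist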). The settings on record: HEK293T RXRa-UAS-bla, beta-lactamase reporter, 18 h; series mostly up to 76.7 µM; activation: at the top concentration.
Sequence of Retinoic acid receptor RXR-alpha (Homo sapiens) (P19793 whole entry, looked up): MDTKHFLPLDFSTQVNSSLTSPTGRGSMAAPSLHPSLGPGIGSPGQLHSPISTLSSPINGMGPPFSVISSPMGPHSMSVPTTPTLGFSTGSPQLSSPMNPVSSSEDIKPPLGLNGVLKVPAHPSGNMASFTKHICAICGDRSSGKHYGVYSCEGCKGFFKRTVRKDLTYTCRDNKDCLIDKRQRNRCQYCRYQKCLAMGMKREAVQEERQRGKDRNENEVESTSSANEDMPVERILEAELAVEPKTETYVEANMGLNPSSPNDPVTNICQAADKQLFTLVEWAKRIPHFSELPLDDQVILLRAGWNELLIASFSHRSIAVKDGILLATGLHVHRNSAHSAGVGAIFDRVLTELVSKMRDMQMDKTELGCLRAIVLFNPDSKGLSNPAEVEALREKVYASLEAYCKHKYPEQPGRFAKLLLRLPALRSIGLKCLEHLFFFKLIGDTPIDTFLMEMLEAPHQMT
With `COc1ccccc1[N+](=O)[O-]`, the “activation” value was 4.33% (inactive).
Same read-out and setting: in the case of `CCOP(=O)(OCC)Oc1ccc([N+](=O)[O-])cc1` it was -15.4% (inactive).
As for `c1ccccc1`, the Potency entry was “inactive”.

The target of a further test is Thyroid hormone receptor beta (Homo sapiens) (UniProt P10828). The experiment in a line: qHTS assay for small molecule agonists of thyroid hormone receptor beta signaling (AID 588545; calls by dose curve;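 also: 0% = DMSO only and 100% = 10 nM T3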). The settings on record: TR-UAS-bla GripTite HEK 293, beta-lactamase ratio, agonist mode, 18 h; series mostly up to 76.7 µM; activation: at the top concentration. The gist of the method:
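Compounds were tested as agonists in TR-UAS-bla-GripTite HEK 293 cells. After 18 hrs at 37 C, CCF4 substrate was added and fluorescence read after 2 hrs at room temperature.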
`[Cu+2].[O-]c1cccc2cccnc12.[O-]c1cccc2cccnc12`: the “activation” value is 22% (inactive).
With `CCCCNC(=O)OCC#CI`, the “activation” value was -5.11% (inactive).
The same measure, in the same setting: in the case of `CCOC(=O)[C@H](C)Oc1ccc(Oc2nc3ccc(Cl)cc3o2)cc1` it was -9.4% (inactive); in that of `CCOP(=O)(OCC)Oc1ccc([N+](=O)[O-])cc1`, 2.4% (inactive).

The next test has as its target Voltage-gated inwardly rectifying potassium channel KCNH2 (Homo sapiens) (UniProt Q12809). The experiment in a line: qHTS Assay for Small Molecule Inhibitors of the Human hERG Channel Activity (AID 588834).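 Also: top concentration of the series differs between compounds; % is scaled to controls: 0 for no effect and ±100 for the full control effect; lower thallium flux fluorescence means stronger hERG block; nearly all actives have a fitted effect of over 50% in size.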 The note with it: U2OS BacMam hERG, FluxOR thallium flux fluorescence; series mostly up to 92.2 µM; activity change, negative = inhibition: at the top concentration. The gist of the method: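 Kinetic FDSS fluorescence; U2OS + hERG BacMam (~100 virus particles/cell); FluxOR Tl+ flux; ~10 min cpd; AC50 (Hill).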
Take `c1ccccc1`: the Potency result is “inactive”.
Regarding `Cc1ccc2ccc3cccc4ccc1c2c34`, the “activity change, negative = inhibition” value was 35.3% (inactive).
Regarding `CN(C)CCCCCCN(C)C`, the “activity change, negative = inhibition” value was 2.83% (inactive).

Test system in a further test: not listed separately
The experiment in a line: qHTS assay for small molecule agonists of the antioxidant response element (ARE) signaling pathway (AID 651741; active = well fitted activation curve with a large enough effect in the signal ratio; the % refers to the signal ratio; also: potency is read from the fitted curve at half-maximal effect; as to activation: % of control where 0% means no effect). The note with it: HepG2 ARE-bla reporter, beta-lactamase FRET ratio, 16 h; series mostly up to 96 µM; activation: at the top concentration. In short, it runs like this:
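HepG2 ARE-bla cells plated at 2,000 cells/well and incubated 5 h at 37 C/5% CO2 received 23 nL compound in DMSO. After 16 h at 37 C, LiveBLAzer B/G FRET substrate was applied for 2 h at room temperature and fluorescence read.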
Consider `c1ccc2c(c1)ccc1c3ccccc3ccc21`, for which the Potency was 4.33 µM (active).
The same measure, in the same setting: in the case of `CN(c1c(Br)cc(Br)cc1Br)c1c([N+](=O)[O-])cc([N+](=O)[O-])cc1C(F)(F)F` it was 5.45 µM (active).
In the case of `Cc1nn(C)c(Oc2ccccc2)c1/C=N/OCc1ccc(C(=O)OC(C)(C)C)cc1`, the Potency is 0.154 µM (active).
Still for that read-out and setting: in the case of `Cc1ccc([N+](=O)[O-])cc1N` it was 33.5 µM (active) and inactive; in that of `c1ccc2cc3c(ccc4ccccc43)cc2c1`, 12.2 µM (active).
Take `CN(C)c1ccc(Cc2ccc(N(C)C)cc2)cc1`: the “activation” value was 14.7% (inactive).
For `c1ccc(-c2ccc(-c3ccccc3)cc2)cc1`, the Potency was 19.3 µM (active).

Test system in the next test: not listed separately
The experiment in a line: qHTS assay for small molecule activators of the p53 signaling pathway (AID 651743; active = well fitted activation curve with a large enough effect in the signal ratio, not every such curve was filed as active; the % refers to the signal ratio; also: potency is read from the fitted curve at half-maximal effect; as to activation: % of control where 0% means no effect). The note with it: HCT-116 p53RE-bla, beta-lactamase FRET ratio, 16 h; activation: stronger effect = higher value. The gist of the method: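 HCT-116 p53RE-bla, 4,000 cells/well; 5 h settle; cpd/DMSO 16 h, 37 C; LiveBLAzer B/G 2 h RT; fluorescence intensity.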
Turning to `CCCCNC(=O)OCC#CI`, the activation was -1.36% (inactive).
For the compound `CCc1nn(C)c(C(=O)NCc2ccc(C(C)(C)C)cc2)c1Cl`, the Potency was 0.355 µM (active).
Turning to `Nc1cccc(C(F)(F)F)c1`, the activation is -3.34% (inactive).

Test system in a further test: not listed separately
The experiment in a line: qHTS assay for small molecule activators of the nuclear factor-kappa B (NF-kB) signaling pathway (AID 651749; active = well fitted activation curve with a large enough effect in the signal ratio; the % refers to the signal ratio; also: % of control where 0% means no effect). The settings on record: NF-kB-bla ME-180 cells, beta-lactamase FRET ratio, 16 h; activation: stronger effect = higher value. The gist of the method: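 Incubation lasted 16 hr at 37C in 5% CO2 after 23 nL compound addition to ME-180 NF-kB-bla cells. Activation appears as beta-lactamase-mediated FRET loss.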
In the case of `CCOP(=O)(OCC)Oc1ccc([N+](=O)[O-])cc1`, the activation was 0.546% (inactive).
For the compound `CCc1nn(C)c(C(=O)NCc2ccc(C(C)(C)C)cc2)c1Cl`, the activation was 2.69% (inactive).
Still for that read-out and setting: the value for `Cc1ccc(-c2c(Cl)nc(C#N)n2S(=O)(=O)N(C)C)cc1` was 2.86% (inactive).

Test system in another test: not listed separately
The experiment in a line: qHTS assay for environmental chemicals that activate the Aryl hydrocarbon Receptor (AhR) signaling pathway (AID 651777). Also: nearly all actives have a fitted effect of over 15% in size. Also: potency is read from the fitted curve at half-maximal effect. As to activation: % of control where 0% means no effect. The note with it: 1A2-DRE human hepatoma cells, luciferase, 24 h; activation: stronger effect = higher value. The gist of the method:
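Following a 24 hr incubation with test chemicals at 37 C and 5% CO2, 1A2-DRE human hepatoma cells received One-Glo reagent; after 30 min at room temperature, luciferase output reflected CYP1A2 induction via AhR.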
With `c1ccc2c(c1)ccc1c3ccccc3ccc21`, the Potency is 11.2 µM (active).
In the case of `CN(c1c(Br)cc(Br)cc1Br)c1c([N+](=O)[O-])cc([N+](=O)[O-])cc1C(F)(F)F`, the activation is -7.94% (inactive).
For `[Cu+2].[O-]c1cccc2cccnc12.[O-]c1cccc2cccnc12`, the activation was -12.2% (inactive).
The same measure, in the same setting: the value for `CCCCNC(=O)OCC#CI` was -10.9% (inactive); that for `CCOP(=O)(OCC)Oc1ccc([N+](=O)[O-])cc1` was 0.386% (inactive).
`Nc1ccccc1O`: the Potency was 12.6 µM (active).
On to `Cc1ccc(-c2c(Cl)nc(C#N)n2S(=O)(=O)N(C)C)cc1`, for which the activation was 12.8% (inactive).
Regarding `c1ccc2cc3c(ccc4ccccc43)cc2c1`, the Potency is 22.4 µM (active).
For the compound `Oc1ccc2ccccc2c1N=Nc1ccccc1`, the Potency was 14.1 µM (active).

Another test addresses Peroxisome proliferator-activated receptor alpha (Homo sapiens) (UniProt Q07869). The experiment in a line: qHTS assay for small molecule agonists of the peroxisome proliferator-activated receptor alpha (PPARalpha) signaling pathway (AID 651778). Also: % of control where 0% means no effect. The note with it: PathHunter PPARalpha complementation, chemiluminescence, 6 h; max response: stronger effect = higher value. In short, it runs like this: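 Enzyme-fragment complementation assay in which ligand-bound PPARalpha translocates and forms an active enzyme that generates chemiluminescence. Cells were plated overnight, exposed to compound for 6 hr at 37 C, and then given detection reagent for 60 min at room temperature.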
Regarding `CN(c1c(Br)cc(Br)cc1Br)c1c([N+](=O)[O-])cc([N+](=O)[O-])cc1C(F)(F)F`, the max response is -2.57% (inactive).
Take `[Cu+2].[O-]c1cccc2cccnc12.[O-]c1cccc2cccnc12`: the max response was -9.55% (inactive).
Still for that read-out and setting: the value for `CCCCNC(=O)OCC#CI` was -2.4% (inactive); that for `CCOP(=O)(OCC)Oc1ccc([N+](=O)[O-])cc1` was -2.58% (inactive).
Same read-out and setting: the value for `Cc1ccc(-c2c(Cl)nc(C#N)n2S(=O)(=O)N(C)C)cc1` was 15.7% (inactive).

Another test deals with Nuclear receptor ROR-gamma (Homo sapiens) (UniProt P51449). As to the kind of experiment: qHTS assay for small molecule antagonists of the retinoid-related orphan receptor gamma (ROR-gamma) signaling pathway (AID 651802). Also: nearly all actives have a fitted effect of over 60% in size. Also: potency is read from the fitted curve at half-maximal effect. As to activity change, negative = inhibition: % is scaled to controls: 0 for no effect and ±100 for the full control effect. The note with it: ROR-gamma antagonist cell reporter assay; series mostly up to 92.2 µM; activity change, negative = inhibition: at the top concentration. In short, it runs like this: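 CHO cells carrying TET-inducible ROR-gamma and an ROR response element–luciferase reporter were exposed to compound, then induced with doxycycline. After 16hr at 37C, luminescence was read; lower signal indicates antagonism.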
Sequence of Nuclear receptor ROR-gamma (Homo sapiens) (P51449 whole entry, looked up): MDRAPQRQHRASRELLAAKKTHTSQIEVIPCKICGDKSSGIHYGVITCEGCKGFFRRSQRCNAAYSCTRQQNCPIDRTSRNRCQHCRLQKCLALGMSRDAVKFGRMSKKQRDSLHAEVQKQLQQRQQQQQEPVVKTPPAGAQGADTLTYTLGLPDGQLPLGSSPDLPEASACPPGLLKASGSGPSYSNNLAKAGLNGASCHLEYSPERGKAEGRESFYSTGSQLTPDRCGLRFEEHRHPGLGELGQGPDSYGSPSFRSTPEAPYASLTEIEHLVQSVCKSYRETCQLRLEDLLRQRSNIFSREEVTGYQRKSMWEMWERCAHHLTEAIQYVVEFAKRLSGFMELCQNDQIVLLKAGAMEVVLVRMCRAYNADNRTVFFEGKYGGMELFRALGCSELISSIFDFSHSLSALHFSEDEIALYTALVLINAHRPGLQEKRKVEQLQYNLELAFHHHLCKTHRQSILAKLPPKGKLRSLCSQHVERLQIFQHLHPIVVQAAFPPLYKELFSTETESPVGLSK
Consider `CC(C)(C)C(=O)C1C(=O)c2ccccc2C1=O`, for which the Potency was 21.1 µM (active).
Consider `CCCCC(CC)COC(=O)CCCCC(=O)OCC(CC)CCCC` (configuration not stated), for which the “activity change, negative = inhibition” value is 25.8% (inactive).
The same measure, in the same setting: in the case of `Cc1cc(C)c(N)cc1C` it was 35% (inactive); in that of `NC(N)=S`, 33.3% (inactive).
Same read-out and setting: in the case of `CN(C)CCCCCCN(C)C` it was 8.6% (inactive).

Test system in the next test: not listed separately
The experiment in a line: qHTS assay for small molecule agonists of the antioxidant response element (ARE) signaling pathway measured by Nrf2-dependant transcriptional activity (AID 720636; active = well fitted curve in the direction sought with a large enough effect in the repeat runs; an effect the other way counts as inactive or inconclusive; also: potency is read from the fitted curve at half-maximal effect;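 as to activation: HepG2 cells with an ARE-driven luciferase reporter; % of control where 0% means no effect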). The note with it: ARE-luc HepG2, Nrf2 luciferase reporter, 16 h; series mostly up to 92.4 µM; activation: at the top concentration. The gist of the method:
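ONE-Glo luminescence, read 30 min after reagent addition at room temperature, reflected ARE reporter activity in HepG2 cells that had been incubated with compound for 16 hr at 37 C in 1% dialyzed FBS.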
For `CN(c1c(Br)cc(Br)cc1Br)c1c([N+](=O)[O-])cc([N+](=O)[O-])cc1C(F)(F)F`, the “activation” value was -0.672% (inactive).
On the same count and under the same terms, in the case of `[Cu+2].[O-]c1cccc2cccnc12.[O-]c1cccc2cccnc12` it was -4.72% (inactive); in that of `CCCCNC(=O)OCC#CI`, -3.92% (inactive); in that of `CCOP(=O)(OCC)Oc1ccc([N+](=O)[O-])cc1`, 0.156% (inactive).
Turning to `CC/C(=C(\c1ccccc1)c1ccc(OCCN(C)C)cc1)c1ccc(O)cc1`, the “activation” value is -4.95% (inactive).
For `CCc1nn(C)c(C(=O)NCc2ccc(C(C)(C)C)cc2)c1Cl`, the “activation” value was -3.9% (inactive).
On to `c1ccc2cc3c(ccc4ccccc43)cc2c1`, for which the Potency was 30.6 µM (active).

Test system in a further test: not listed separately
The experiment in a line: qHTS assay for small molecule agonists of the antioxidant response element (ARE) signaling pathway measured by Nrf2-dependant transcriptional activity - cell viability counter screen (AID 720653; active = well fitted curve in the direction sought with a large enough effect in the repeat runs; an effect the other way counts as inactive or inconclusive; also: potency is read from the fitted curve at half-maximal effect; as to max response: % is scaled to controls: 0 for no effect and ±100 for the full control effect). The settings on record: ARE-bla HepG2 viability, CellTiter-Glo ATP luminescence, 16 h; max response: stronger effect = lower value. In short, it runs like this: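 ARE-bla HepG2 cells treated with compounds for 16 h at 37C; this counter screen measures viability as intracellular ATP by CellTiter-Glo luminescence after 30 min at room temperature.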
In the case of `[Cu+2].[O-]c1cccc2cccnc12.[O-]c1cccc2cccnc12`, the Potency is 11.2 µM (active).
For the compound `CCOP(=O)(OCC)Oc1ccc([N+](=O)[O-])cc1`, the max response is -9.88% (inactive).
Consider `CC/C(=C(\c1ccccc1)c1ccc(OCCN(C)C)cc1)c1ccc(O)cc1`, for which the Potency was 70.8 µM (active).

Test system in the next test: not listed separately
As to the kind of experiment: qHTS assay for cell viability of HEK293 cells (AID 743288). Also: nearly all actives have a fitted effect of over 50% in size. Also: potency is read from the fitted curve at half-maximal effect. As to max response: % is scaled to controls: 0 for no effect and ±100 for the full control effect. The note with it: ATP luminescence (CellTiter-Glo), 18 h; max response: stronger effect = lower value. In short, it runs like this: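 Total intracellular ATP, measured with a luciferase-coupled reagent, indicates the number of viable HEK293 cells. Exposure to test chemicals lasts 18 h at 37 C in 1,536-well format at 2,000 cells/well.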
As for `CN(c1c(Br)cc(Br)cc1Br)c1c([N+](=O)[O-])cc([N+](=O)[O-])cc1C(F)(F)F`, the Potency is 39.8 µM (active).
Turning to `[Cu+2].[O-]c1cccc2cccnc12.[O-]c1cccc2cccnc12`, the Potency was 31.6 µM (active).
`CCOP(=O)(OCC)Oc1ccc([N+](=O)[O-])cc1`: the max response is -2.61% (inactive).
With `CCc1nn(C)c(C(=O)NCc2ccc(C(C)(C)C)cc2)c1Cl`, the max response is -25.1% (inactive).
The same measure, in the same setting: the value for `Cc1ccc(-c2c(Cl)nc(C#N)n2S(=O)(=O)N(C)C)cc1` was -15.9% (inactive).
